Test results taken from PubChem BioAssay.
“And” between values parts separate entries of the source, which are not always exact repeats. Equal entries are not always repeated. The source made the active and inactive calls. Unless noted, no stated cut-off is given here; in the data, active means parasite load remaining mostly below about 12% (no sharp cut-off); inactive means mostly above about 10%.

How the values were obtained:
[1] = liver-stage malaria parasite growth inhibition, primary screen, cell-based, HepG2, luciferase luminescence, HepG2 viability (AID 624349);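 further: 100% = mean of DMSO negative control wells on the same plate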; conditions: P. berghei liver stage in HepG2, luciferase luminescence, concentration not given here; parasite load remaining: stronger effect = lower value; viability: measured here: HepG2 viability without parasites
[2] = stimulators of nuclear beta-catenin in C2C12, primary screen, imaging, WNT3A-conditioned medium, mouse C2C12, NPC library (AID 1117326; in the data active means nuclear beta-catenin stimulation mostly above about 4.2%, no sharp cut-off; inactive means mostly below about 10%); conditions: stronger effect = higher value
[3] = stimulators of insulin release from INS-1E, primary screen, cell-based, 5 mM glucose, NPC library (AID 1117329;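 active means compound raises insulin release from rat beta cells at 5 mM glucose, no numeric limit stated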); conditions: rat INS-1E insulin secretion, at 10 µM, stronger effect = higher value
[4] = growth inhibition of GSK3B-pretreated HCT116 cells – cell-based, CellTiter-Glo, 0.2 to 20 µM (AID 1117336;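 active means compounds lowering colon cancer cell viability after pretreatment blocking the GSK3B kinase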); conditions: HCT116 viability after GSK3B inhibitor, at 20 µM, stronger effect = higher value
[5] = inhibition of endothelial tube formation, primary screen, imaging, VEGF stimulated, CD31 staining, tube area, NPC library (AID 1117340;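 active means compound that reduces growth-factor-driven endothelial tube area in a mixed cell culture, no cutoff stated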); conditions: VEGF-stimulated ADSC/ECFC co-culture, at 10 µM, stronger effect = higher value
[6] = glucagon-like peptide 1 release enhancers, primary assay, NCI-H716 cell line, NPC library (AID 1117341;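 active means compound raises GLP1 secretion from the human gut endocrine cells, with no numeric limit stated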); conditions: NCI-H716 cells, at 10 µM, stronger effect = higher value
[7] = HCT116 colon cancer cell growth inhibition, primary screen, CellTiter-Glo luminescence, NPC library (AID 1117342;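 active means compounds that lower survival of HCT116 colon cancer cells in the luminescence readout, no numeric limit stated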); conditions: at 20 µM (top of the series)
[8] = CellTiter-Glo luminescent readout of SW480 viability loss, NPC library primary (AID 1117343;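 active means compounds that lower viability of the colon cancer cells in the luminescence readout, with no numeric limit stated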); conditions: CellTiter-Glo luminescence; at 20 µM (top of the series)
[9] = decreased DLD-1 cellular survival, CellTiter-Glo luminescent readout, NPC compound collection, primary HTS (AID 1117346;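 active means compounds that lower survival of DLD-1 colon cancer cells in the luminescence readout, no cutoff given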); conditions: DLD-1 viability, CellTiter-Glo luminescence; at 20 µM (top of the series)
[10] = molecular target: 6-phosphogluconate dehydrogenase, decarboxylating (Homo sapiens) (UniProt P52209); assay: 6PGD enzyme inhibitors, primary screen, biochemical, human, recombinant enzyme, NADPH absorbance (AID 1159550;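 active means at least 20% inhibition of 6-phosphogluconate dehydrogenase activity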); conditions: recombinant 6PGD, NADPH absorbance 341 nm; at 10 µM; stronger effect = higher value
[11] = differential killing of epithelial or mesenchymal cells, primary screen, imaging, PC-3E GFP, TEM4-18 mCherry, co-culture (AID 1345086;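 active means compounds killing one labelled cell type while sparing the other, by normalised counts and ratio limits, not self-fluorescent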;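 on all read-outs here: cells exposed to compound for 72 h before imaging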;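 on red/green cell ratio (normalised): normalised mesenchymal count divided by normalised epithelial count so high means epithelial killing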); conditions: imaging cell counts, at 1 µM; for red/green cell ratio (normalised): actives lie on both sides
[12] = tested on: Aerobactin synthetase IucA (Klebsiella pneumoniae hvKP1); assay: Biochemical IucA enzyme inhibition primary screen of the Spectrum library (AID 1346200; call rule not given here;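 further: 100% = wells without compound and 0% = wells lacking enzyme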); conditions: malachite green pyrophosphate, A620, at 8 µM, stronger effect = lower value
[13] = sensitizers of A549 cells to miR-34 induction, primary screen, imaging, A549 dox-inducible miR-34, nuclei and caspase counts (AID 1347080;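 active means compounds whose cell count with miR-34 switched on is under 0.7 times the count with it off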); conditions: A549 miR-34 inducible, Hoechst nuclei count, 48 h
[14] = molecular target: NAD(+) hydrolase SARM1 (Homo sapiens) (UniProt Q6SZW1); assay: SARM1 TIR NADase inhibitors, cell lysate, NAD-Glo luminescence (AID 1508614;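 active means compound whose remaining NAD level is above about 45 nM, limit read from the data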); conditions: SAM-TIR HEK293T lysate NADase, at 1 µM, stronger effect = higher value
[15] = molecular target: Mitogen-activated protein kinase 7 (Homo sapiens) (UniProt Q13164); assay: ERK5 transactivation activators in reporter cells, primary screen, cell-based, HTS (AID 1508626;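 active means luciferase signal above three times the same-plate solvent-only control wells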;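 further: luciferase driven by Gal4-ERK5 fusion binding five Gal4 sites before minimal TATA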); conditions: HeLa Gal4-ERK5 transactivation, 18 h, at 5 µM, stronger effect = higher value
[16] = hESC survival regulators, cell-based (AID 493140; call rule not given here;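 further: cells exposed to compounds for four days before counting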); conditions: human embryonic stem cell survival screen; stronger effect = higher value
[17] = survival rescue of mitochondrial mutant cells in low glucose, primary screen, MELAS cybrids, Rieske KO mouse fibroblasts, CellTiter-Glo (AID 1508586;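 active means mean z-score across replicates of 1.96 or higher in either the MELAS or the Rieske mutant cell line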;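 further: z relative to plate mean and SD of compound and empty wells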)
[18] = viability rescue of complex I mutant cybrids, primary screen, cell-based, galactose medium, ATP luminescence (AID 1645843;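 active means z-score of at least 1.8 in each of two replicates, scored against plate mean and spread of sample wells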;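 further: positive z means more ATP and so rescue of galactose-driven cybrid death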); conditions: complex I mutant cybrid cells, 72 h, stronger effect = higher value
[19] = measured here: epithelial PC-3E GFP cell survival
[20] = measured here: mesenchymal TEM4-18 mCherry cell survival
[21] = measured here: relative caspase fold change +Dox/-Dox
[22] = measured here: total cells with miR-34 induction, stronger effect = lower value
[23] = measured here: total cells without miR-34 induction
[24] = MELAS cybrid survival, CellTiter-Glo 48 h, stronger effect = higher value
[25] = Rieske KO mouse fibroblast survival, CellTiter-Glo 72 h

Chain of 6-phosphogluconate dehydrogenase, decarboxylating (Homo sapiens) (P52209 whole entry, looked up): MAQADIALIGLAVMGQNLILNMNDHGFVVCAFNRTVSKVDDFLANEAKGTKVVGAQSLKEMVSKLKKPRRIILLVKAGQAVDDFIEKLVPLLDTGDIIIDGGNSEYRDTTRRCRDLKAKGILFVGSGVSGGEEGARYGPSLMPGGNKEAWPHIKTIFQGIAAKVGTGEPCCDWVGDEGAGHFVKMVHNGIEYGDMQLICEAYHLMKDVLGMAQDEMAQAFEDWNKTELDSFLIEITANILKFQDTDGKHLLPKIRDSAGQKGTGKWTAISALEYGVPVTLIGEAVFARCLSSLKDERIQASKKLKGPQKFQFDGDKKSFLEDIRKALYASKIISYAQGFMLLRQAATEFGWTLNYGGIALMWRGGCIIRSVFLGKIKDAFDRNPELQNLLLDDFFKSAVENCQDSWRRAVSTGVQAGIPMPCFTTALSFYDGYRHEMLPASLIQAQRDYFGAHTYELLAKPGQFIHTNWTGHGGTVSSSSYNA
Chain of NAD(+) hydrolase SARM1 (Homo sapiens) (Q6SZW1 whole entry, looked up, the tested form may be a part): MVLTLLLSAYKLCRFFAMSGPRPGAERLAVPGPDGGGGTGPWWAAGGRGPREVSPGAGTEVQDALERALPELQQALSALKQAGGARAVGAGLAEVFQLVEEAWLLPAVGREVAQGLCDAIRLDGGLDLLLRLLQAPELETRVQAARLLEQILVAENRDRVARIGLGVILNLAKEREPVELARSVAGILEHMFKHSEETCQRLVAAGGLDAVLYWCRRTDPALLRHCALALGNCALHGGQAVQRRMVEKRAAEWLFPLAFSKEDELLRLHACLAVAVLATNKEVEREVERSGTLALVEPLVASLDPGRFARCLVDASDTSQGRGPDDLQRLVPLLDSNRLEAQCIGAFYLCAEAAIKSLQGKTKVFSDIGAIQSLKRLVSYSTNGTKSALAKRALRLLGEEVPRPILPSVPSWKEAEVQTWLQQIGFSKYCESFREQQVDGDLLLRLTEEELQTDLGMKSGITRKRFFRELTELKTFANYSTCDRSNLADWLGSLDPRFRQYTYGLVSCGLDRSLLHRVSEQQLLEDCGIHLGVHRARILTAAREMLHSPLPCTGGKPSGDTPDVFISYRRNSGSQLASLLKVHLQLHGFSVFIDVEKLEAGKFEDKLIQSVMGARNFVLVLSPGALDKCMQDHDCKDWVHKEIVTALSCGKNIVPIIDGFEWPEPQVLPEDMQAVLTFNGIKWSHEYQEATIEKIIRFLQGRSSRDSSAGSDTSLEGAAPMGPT
Chain of Mitogen-activated protein kinase 7 (Homo sapiens) (Q13164 whole entry, looked up, the tested form may be a part): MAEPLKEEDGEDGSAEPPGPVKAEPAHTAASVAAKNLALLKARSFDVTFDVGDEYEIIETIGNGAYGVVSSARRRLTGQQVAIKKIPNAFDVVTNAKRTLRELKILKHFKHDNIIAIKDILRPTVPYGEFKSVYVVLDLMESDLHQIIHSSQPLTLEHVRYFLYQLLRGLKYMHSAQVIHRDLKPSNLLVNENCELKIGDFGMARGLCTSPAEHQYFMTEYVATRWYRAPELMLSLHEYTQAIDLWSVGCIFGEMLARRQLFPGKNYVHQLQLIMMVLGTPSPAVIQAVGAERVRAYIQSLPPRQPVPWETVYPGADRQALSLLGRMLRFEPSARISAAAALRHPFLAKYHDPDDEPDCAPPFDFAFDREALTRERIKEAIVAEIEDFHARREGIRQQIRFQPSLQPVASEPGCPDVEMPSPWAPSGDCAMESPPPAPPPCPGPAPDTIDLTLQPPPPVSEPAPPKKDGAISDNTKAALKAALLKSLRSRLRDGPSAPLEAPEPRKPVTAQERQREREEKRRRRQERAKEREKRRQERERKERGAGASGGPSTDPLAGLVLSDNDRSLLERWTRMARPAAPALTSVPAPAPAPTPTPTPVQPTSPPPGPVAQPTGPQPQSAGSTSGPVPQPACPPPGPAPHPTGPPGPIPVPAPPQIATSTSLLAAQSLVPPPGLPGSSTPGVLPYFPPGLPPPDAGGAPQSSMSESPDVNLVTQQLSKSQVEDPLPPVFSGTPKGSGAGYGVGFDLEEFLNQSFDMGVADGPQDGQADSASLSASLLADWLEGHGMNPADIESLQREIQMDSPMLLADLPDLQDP

For `CC(=O)Nc1cc([As](=O)(O)O)ccc1O`, the parasite load remaining [1] was 96.4% (inactive) and 52.6% (inactive), the viability [1] was 66.8% and 91.1% and the nuclear beta-catenin stimulation ([2]; at 10 µM) was 4.8% (inactive). The nuclear beta-catenin stimulation ([2]; stimulation, at 2 µM) was 0.2%, the insulin secretion stimulation [3] was -0.2% (inactive) and the viability decrease [4] was -42.6% (inactive). The tube area decrease [5] was -21.2% (inactive), the GLP1 secretion stimulation [6] was -0.8% (inactive) and the inhibition of viability [7] was -7.73% (inactive). For the same compound, the viability decrease (inhibition) [8] was 16.9% (inactive), the viability decrease (inhibition) [9] was -3.7% (inactive) and the inhibition [10] was 17.7% (inactive). For the same compound, the red/green cell ratio (normalised) [11] was 0.8 (inactive), the normalised cell number [11, 19] was 1.16 and the normalised cell number [11, 20] was 0.94. The activity remaining [12] was 107% (inactive), the fold change ([13]; stronger effect = lower value) was 0.975 (inactive) and the fold change [13, 21] was 2.55. For the same compound, the cell count [13, 22] was 12000, the cell count [13, 23] was 12300 and the remaining NAD [14] was 10 nM (inactive). For the same compound, the luciferase signal [15] was 52 AU (inactive).
In the case of `C[C@H]1C(=O)O[C@@H]2CCN3CC=C(COC(=O)[C@](C)(O)[C@]1(C)O)[C@H]23`, the survival [16] is reported as 1.5 (inactive), the parasite load remaining [1] is reported as 96.1% (inactive) and 65.8% (inactive) and 70.5% (inactive) and the viability [1] is reported as 103% and 66% and 74.5%. For the same compound, the nuclear beta-catenin stimulation ([2]; at 10 µM) was -0.7% (inactive), the nuclear beta-catenin stimulation ([2]; stimulation, at 2 µM) was -0.6% and the insulin secretion stimulation [3] was -0.1% (inactive). For the same compound, the viability decrease [4] was -4.9% (inactive), the tube area decrease [5] was 17.9% (inactive) and the GLP1 secretion stimulation [6] was -1.4% (inactive). The inhibition of viability [7] was -6% (inactive), the viability decrease (inhibition) [8] was -1.2% (inactive) and the viability decrease (inhibition) [9] was -12.1% (inactive). For the same compound, the inhibition [10] was 17% (inactive), the red/green cell ratio (normalised) [11] was 1.08 (inactive) and the normalised cell number [11, 19] was 0.97. For the same compound, the normalised cell number [11, 20] was 1.05, the activity remaining [12] was 111% (inactive) and the fold change ([13]; stronger effect = lower value) was 0.8 (inactive). It also gave a fold change [13, 21] of 1.54, a cell count [13, 22] of 8710 and a cell count [13, 23] of 10900. For the same compound, the luciferase signal [15] was 56 AU (inactive).
For `C[C@@H]1CC[C@H]2[C@@H](C)C(=O)O[C@@H]3O[C@@]4(C)CC[C@@H]1[C@]32OO4`, the parasite load remaining [1] was 25.6% (inactive) and 10.2% (inactive), the viability [1] was 117% and 66.5% and the nuclear beta-catenin stimulation ([2]; at 10 µM) was 4.6% (inactive). For the same compound, the nuclear beta-catenin stimulation ([2]; stimulation, at 2 µM) was 12.4%, the insulin secretion stimulation [3] was 1.2% (inactive) and the viability decrease [4] was -77.7% (inactive). The tube area decrease [5] was 2.4% (inactive), the GLP1 secretion stimulation [6] was 2.4% (inactive) and the inhibition of viability [7] was -20.1% (inactive). For the same compound, the viability decrease (inhibition) [8] was 9.1% (inactive), the viability decrease (inhibition) [9] was 1.3% (inactive) and the inhibition [10] was 13.7% (inactive). For the same compound, the fold change ([13]; stronger effect = lower value) was 0.79 (inactive) and 0.823 (inactive) and 0.882 (inactive), the fold change [13, 21] was 1.42 and 2.37 and 1.1 and the cell count [13, 22] was 7550 and 7220 and 8310. The cell count [13, 23] was 9550 and 8770 and 9420, the z-score [17, 24] was -0.639 (inactive) and -0.018 (inactive) and the z-score [17, 25] was -1.11 and 0.162. The remaining NAD [14] was 10 nM (inactive), the luciferase signal [15] was 84 AU (inactive) and the z-score [18] was -0.515 (inactive) and -1.27 (inactive).
With `O=c1oc2ccccc2c(O)c1Cc1c(O)c2ccccc2oc1=O` the survival [16] was 4.42 (inactive), the parasite load remaining [1] was 87.2% (inactive) and 95.3% (inactive) and 51.7% (inactive) and the viability [1] was 97.7% and 68.2% and 89.1%. For the same compound, the nuclear beta-catenin stimulation ([2]; at 10 µM) was -0.1% (inactive), the nuclear beta-catenin stimulation ([2]; stimulation, at 2 µM) was -2.5% and the insulin secretion stimulation [3] was -1% (inactive). For the same compound, the viability decrease [4] was 97.6% (active), the tube area decrease [5] was 26% (inactive) and the GLP1 secretion stimulation [6] was -3.4% (inactive). For the same compound, the inhibition of viability [7] was 90.5% (active), the viability decrease (inhibition) [8] was 107% (active) and the viability decrease (inhibition) [9] was 92.1% (active). For the same compound, the inhibition [10] was -29.3% (inactive), the red/green cell ratio (normalised) [11] was 0.99 (inactive) and the normalised cell number [11, 19] was 1.34. For the same compound, the normalised cell number [11, 20] was 1.32, the activity remaining [12] was 120% (inactive) and the fold change ([13]; stronger effect = lower value) was 0.822 (inactive) and 0.882 (inactive) and 0.865 (inactive). For the same compound, the fold change [13, 21] was 1.17 and 1.33 and 1.22, the cell count [13, 22] was 8510 and 8000 and 10400 and the cell count [13, 23] was 10300 and 9060 and 12000. The z-score [17, 24] was -0.183 (inactive) and 0.389 (inactive), the z-score [17, 25] was -0.295 and 0.839 and the remaining NAD [14] was 10 nM (inactive). For the same compound, the luciferase signal [15] was 28 AU (inactive).
